Reference: PubChem BioAssay (NCI)
This is part of a sample that, as a whole, favours compounds with a hit. Of some 83,000 tested, about 20% had one in any assay.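 The endpoint reported here, percent growth, reads 100 for growth as untreated, 0 for no net growth and -100 for all cells dead.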 Unmarked numbers belong to inactive results. Calls of active or inactive are those of the source. The calls were made as follows: active = growth percent below 10; inactive = the rest.

Key:
Assay in all cases: NCI-60 one-dose screen, 48 h (100 = growth as untreated, 0 = no growth, -100 = all killed)
Settings in all cases: 10 µM unless noted
T-47D breast = test system: T-47D breast
BT-549 breast = test system: BT-549 breast
MDA-MB-435 melanoma = test system: MDA-MB-435 melanoma
SW-620 colon = test system: SW-620 colon
MCF7 breast = test system: MCF7 breast
HCT-116 colon = test system: HCT-116 colon
HCC-2998 colon = test system: HCC-2998 colon
KM12 colon = test system: KM12 colon

Structure (SMILES)	growth (T-47D breast)	growth (BT-549 breast)	growth (MDA-MB-435 melanoma)	growth (SW-620 colon)	growth (MCF7 breast)	growth (HCT-116 colon)	growth (HCC-2998 colon)	growth (KM12 colon)
COc1ccc(C(=O)Cn2c(C(=O)c3ccc(OC)cc3)nc3ccccc32)cc1	29.9%	31%	-50% (active)	9.77% (active)	16%	12.2%	21.5%	24.8%
Cn1c(=O)c2[nH]c(SCC(=O)Nc3ccc(C(=O)/C=C/c4ccccc4Cl)cc3)nc2n(C)c1=O	92.4%	83.3%	92%	95.8%	69.4%	58.5%	106%	97.9%
N#C/C(=C\c1ccc(-c2cccc(C(F)(F)F)c2)o1)c1ccccc1	35.6%	96.6%	99.1%	92.3%	25.7%	80.4%	100%	79.3%
N#Cc1ccc(O)c(C2=NCC(Cc3ccccc3)O2)c1 (centres undefined)	-1.96% (active)	37.7%	64.5%	40.2%	39%	14.9%	72.3%	40.9%
CCN1C(=O)N(CC)C2C1NC(=S)N2/N=C/c1ccc(C(F)(F)F)cc1 (centres undefined)	74.7%	71%	4.45% (active)	55.3%	33.2%	54.9%	74%	56%
S=c1nc2oc(-c3ccccc3)c(-c3ccccc3)c2c(/N=C\c2ccco2)[nH]1	65.9%	103%	108%	101%	93.1%	84.4%	109%	94.1%
O=C1/C=C/[C@@H](O)[C@@H]2C[C@@H](O)C[C@H]2/C=C/CCC[C@@H](O)CCO1	116%	109%	87.9%	106%	95.1%	111%	100%	77.1%
O=C1/C(=C/c2ccccc2F)CN(C(=O)C(Cl)Cl)C/C1=C\c1ccccc1F	-7.38% (active)	-46.5% (active)	-56.8% (active)	-76.9% (active)	-49% (active)	-90.3% (active)	-76.9% (active)	-51.7% (active)
Cc1ccc2c(-c3nnc(N)s3)cc(=O)oc2c1C	72.9%	101%	96.1%	97.8%	93.4%	95.6%	113%	105%
COc1ccc(-c2ccc(-c3ccc(C(=N)N)nc3)s2)cc1Cl	-28.6% (active)	77.9%	-90.3% (active)	-79.8% (active)	-70% (active)	-65.5% (active)	-43.8% (active)	-86% (active)
Oc1ccc(/C=C/c2ccc(O)cc2)cc1	69%	18.7%	52.8%	65.4%	33.1%	47%	96.4%	45.5%
CC1=C(CCC(C)NCc2ccc(OCCCN3CCCCC3)cc2)C(C)(C)CCC1 (centres undefined)	-64.8% (active)	-63.9% (active)	-93.8% (active)	-80.3% (active)	-58.4% (active)	-85.3% (active)	-84.3% (active)	-80% (active)
COc1ccc(CCN2C(=O)/C(=C/c3ccc(C4Oc5ccccc5C5CC(c6ccccc6)=NN54)cc3)SC2=S)cc1 (centres undefined)	103%	101%	104%	100%	97.3%	104%	104%	106%
C=C1C(=O)O[C@H]2[C@H]1CC/C(CNC(=O)c1c[nH]c3ccc(F)cc13)=C\CC[C@@]1(C)O[C@@H]21	-39.6% (active)	13%	3.64% (active)	-48.9% (active)	-26.3% (active)	-49.1% (active)	-79.3% (active)	42.4%
CCN1CCN(CCNc2nccc(-c3c(-c4ccc(F)c(OC)c4)nc4sccn34)n2)S1(=O)=O	87.3%	93.2%	26.6%	87.4%	50%	44.5%	89%	74.2%
COc1ccc(C(=O)Cn2c(C(=O)c3ccc(Cl)cc3)nc3ccccc32)cc1	73.8%	88.8%	-8.55% (active)	32.7%	20.4%	26.9%	72.7%	38.2%
O=c1c2ccccc2c(=O)c2c1sc1c(=O)c3ccc(O)cc3c(=O)c12	-27.5% (active)	-92.6% (active)	-86.2% (active)	-71.1% (active)	-52.2% (active)	-29.2% (active)	-60.5% (active)	-31.5% (active)
C#CCO[C@H]1CC(CC#C)(CC#C)C(=O)[C@@H]2[C@H]1[C@H]1C[C@@H]3[C@@]4(C)CCC[C@@](C)(C(=O)OC)[C@@H]4CC[C@@]23C=C1C(C)C	84%	101%	100%	95.9%	96.1%	96.1%	103%	63.1%
O=C(Cn1nnc2ccccc21)N/N=C/c1c[nH]c2ccccc12	37.1%	52.4%	-15.9% (active)	25.3%	22%	26.9%	78.8%	22.6%
COc1ccc(/C=C/C(c2cc(OC)c(OC)c(OC)c2)n2cncn2)cc1 (centres undefined)	30.8%	45.5%	-9.62% (active)	26.6%	22.5%	22%	84.2%	30.7%
CCN1C(=O)N(CC)C2C1NN=c1s/c(=C3\C(=O)N(CCC(C)C)c4ccccc43)c(=O)n12 (centres undefined)	80.2%	11.6%	-31.3% (active)	31.7%	14.9%	10.6%	11.6%	17.6%
CCCCC#Cc1c(I)n(C)c(=O)[nH]c1=O	-2.85% (active)	-57.1% (active)	-36.8% (active)	-93.2% (active)	52.3%	-41.1% (active)	-25.6% (active)	108%
CCOc1ccc(-n2nc(C(=O)NCc3ccccc3OC)nc2-c2cc(OC)c(OC)c(OC)c2)cc1	17%	33.9%	22.1%	58%	22.1%	25.3%	57.5%	33.8%
O=C(Nc1ncc(Cc2ccccc2)s1)c1ccc2c(c1)OCCCO2	18.1%	48.8%	-34.2% (active)	38.1%	16.1%	23%	22%	16.4%
NC1(CO)COC(c2ccccc2)OC1 (centres undefined)	103%	124%	117%	111%	111%	115%	126%	107%
NS(=O)(=O)c1ccc(-c2cc(-c3nnc(SCC(=O)Nc4ccc(C(=O)/C=C/c5ccc(Cl)cc5)cc4)n3-c3ccccc3)c3ccccc3n2)cc1	79.9%	97.9%	94%	97.7%	70.6%	7.54% (active)	105%	92.1%
Cn1cc(-c2nn3cc(-c4cccs4)nc3s2)c2cc(F)ccc21	45%	43.1%	-43.4% (active)	12.4%	21.4%	14.2%	66.8%	22.2%
O=C(C1CCCCC1)[C@@H]1[C@]2(C(=O)NC3CCCCC32)[C@@H]2CCCN2[C@@]12C(=O)NC1CCC(Cl)CC12 (some centres undefined)	-69% [100 µM] (active)	-91.6% [100 µM] (active)	-91% [100 µM] (active)	-89.6% [100 µM] (active)	-51.4% [100 µM] (active)	-91.2% [100 µM] (active)	-84.8% [100 µM] (active)	-86% [100 µM] (active)
